From PubChem BioAssay AID588499 (NMMLSC, 2011)
About 610 (0.17%) of roughly 360,000 compounds were called active. Another 2% or so got no clear call; they are omitted. For the sample, actives were picked, then their nearest neighbours and some compounds at random. A number with no mark means an inactive call. Rule as the data show it: active = inhibition above about 30%; inconclusive = no clear call, values can overlap the other calls; inactive = below that.

What follows are compounds tested on Botulinum neurotoxin type A light chain protease (Clostridium botulinum A str. ATCC 3502) (assay: BoNT/A light chain protease inhibitors, primary screen, biochemical, flow cytometry, MLPCN library (AID 588499; also: plate controls were buffer without enzyme for full effect and enzyme alone for no effect)). Details: multiplex microsphere protease substrate cleavage, at 10 µM, active compounds read high.

With `CCC(C)C(N=C1NS(=O)(=O)c2ccccc21)C(=O)N1CCC(C)CC1` (centres undefined) as the compound, how does the inhibition read?
Its inhibition is -2.7%.

Which inhibition does the source give for `Cc1cc2ccccc2n1CCNC(=O)COc1ccc2ccccc2c1` here?
Its inhibition is 61.4% (active).

How did the inhibition turn out when `O=C(O)C(c1ccccc1)N1C(=O)/C(=C\c2ccc(-c3cccc(Cl)c3)o2)SC1=S` (centres undefined) was run?
Its inhibition is 39.3% (active).

How did the inhibition turn out when `Cc1ccc(C(=O)O)cc1-c1ccc(/C=C2\SC(=O)N(CC(=O)Nc3ccc4c(c3)OCO4)C2=O)o1` was run?
The inhibition was 0.8%.

For `CN1CC(c2ccccc2)C2(COc3ccccc3C2=O)C12C(=O)Nc1ccccc12` (centres undefined), which inhibition is on record?
The inhibition was -0.4%.

With `CCN1CCN(c2ccc(S(=O)(=O)N3CCCCC3)cc2NC(=O)Cc2c(Cl)cccc2Cl)CC1` as the compound, how does the inhibition read?
Its inhibition is -1.8%.

Which inhibition does the source give for `CCN(CC)C(=O)Oc1ccc(Br)cc1C(=O)Nc1ccc(F)c(Cl)c1` here?
The inhibition was -0.8%.

`COc1ccc(C2CC(c3cccs3)=NN2c2nc(C)c(C(C)=O)s2)cc1OC` (centres undefined) was tested. Which inhibition did it give?
Its inhibition is 63.7% (active).

How did the inhibition turn out when `Cn1c(NN)nc2sc3c(c2c1=O)CCC3` was run?
The inhibition was -1.4%.

`Nc1nnc(SCC(=O)OCc2ccc(Cl)c(Cl)c2)s1` was tested. Which inhibition did it give?
Its inhibition is -0.2%.

Which inhibition does the source give for `O=C1/C(=C/c2ccc(F)cc2)SC(=S)N1NS(=O)(=O)c1ccccc1` here?
The inhibition was 1.8%.

For `COC(=O)c1cn(C)c2ccc(S(=O)(=O)N3CC(C)CC(C)C3)cc2c1=O` (centres undefined), which inhibition is on record?
Its inhibition is -1.1%.

For `NC(CSC12CC3CC(CC(C3)C1)C2)C(=O)O` (centres undefined), which inhibition is on record?
The inhibition was 1.6%.

For `CC1(C(=O)NCc2ccc3c(c2)OCO3)CCN1C(=O)Cc1cccs1` (centres undefined), which inhibition is on record?
The inhibition was -0.2%.

For `CC(C)C(C)(C#N)NC(=O)CSc1nncn1-c1ccccc1` (centres undefined), which inhibition is on record?
Its inhibition is -0.7%.

With `COc1cc(-c2nnc(Cn3cc(C(F)(F)F)ccc3=O)o2)cc(OC)c1OC` as the compound, how does the inhibition read?
The inhibition was 0.9%.

For `CCOC(=O)c1cc2c(=O)n3ccccc3nc2n(CC(C)C)c1=NC(=O)c1c(-c2c(F)cccc2Cl)noc1C`, which inhibition is on record?
The inhibition was 60.3% (active).

`O=c1[nH]snc1-c1c(Cl)cccc1Cl` was tested. Which inhibition did it give?
Its inhibition is -0.7%.

With `O=c1[nH][nH]c2c1[C@H](c1ccc(Cl)cc1)O[C@H](CCc1ccccc1)C2` as the compound, how does the inhibition read?
Its inhibition is -0.3%.

With `N#Cc1ccc(N2Cc3ccccc3/C2=N/C(=O)Nc2ccc(Cl)cc2)cc1` as the compound, how does the inhibition read?
The inhibition was -0.1%.

How did the inhibition turn out when `O=C(Nc1ccc(-n2ccnc2P(=O)(O)c2ccccc2)cc1)c1ccccc1Br` was run?
Its inhibition is 1.4%.

With `Nc1nonc1-n1nnc(C(=O)N/N=C/c2cc(Br)ccc2O)c1CSC1=NCCS1` as the compound, how does the inhibition read?
Its inhibition is 0.6%.

How did the inhibition turn out when `COc1ccc(NC(=O)NN2CCN(C)CC2)c(OC)c1` was run?
Its inhibition is -3.1%.

For `COc1ccc(C2OC(CCc3ccccc3)Cc3[nH]c(=S)[nH]c(=O)c32)cc1` (centres undefined), which inhibition is on record?
Its inhibition is 0.5%.

How did the inhibition turn out when `Cc1onc(-c2c(F)cccc2Cl)c1C(=O)OCC(=O)N1C(C)CCCC1C` (centres undefined) was run?
The inhibition was 0.1%.

With `O=[N+]([O-])c1ccc(NS(=O)(=O)c2ccccc2)c(Cl)c1` as the compound, how does the inhibition read?
The inhibition was -0.4%.

How did the inhibition turn out when `CCOc1ccc(C(C)=O)cc1COC(=O)CNC(=O)c1cccs1` was run?
Its inhibition is -0.9%.

Which inhibition does the source give for `COc1ccc(C(NC(=O)C2CCN(CCCc3ccccc3)CC2)c2cccs2)cc1` (centres undefined) here?
The inhibition was -0.5%.

Which inhibition does the source give for `CCCCN(C(=O)COc1ccc(NC(C)=O)cc1)C1CCS(=O)(=O)C1` (centres undefined) here?
Its inhibition is 1.1%.

Which inhibition does the source give for `Oc1c(Cl)cc(Cl)c(Cl)c1Cc1c(O)c(Cl)cc(Cl)c1Cl` here?
Its inhibition is -1%.

With `CC1(C(=O)Nc2cccc(Oc3ccccc3)c2)CCN1Cc1ccccc1Cl` (centres undefined) as the compound, how does the inhibition read?
Its inhibition is -0.1%.

With `Cc1ccccc1S(=O)(=O)NC(=O)C1(C)CCN1C(=O)C1(c2ccc(Cl)cc2)CC1` (centres undefined) as the compound, how does the inhibition read?
Its inhibition is -0.5%.

With `CCc1nnc(NC(=O)CSc2nc3ccccc3c(=O)n2CCCOC)s1` as the compound, how does the inhibition read?
The inhibition was 0.5%.

How did the inhibition turn out when `Cc1ccc2cc(CCNC(=O)c3c(-c4ccccc4Cl)noc3C)c(=O)[nH]c2c1` was run?
Its inhibition is -0.3%.

How did the inhibition turn out when `COc1ccc(NC(=O)N2CCCC(C(=O)Nc3ccccc3OC)C2)cc1` (centres undefined) was run?
The inhibition was -1.6%.

With `CCc1cccc(CC)c1NC(=S)NCc1ccc2[nH]c(C)cc2c1` as the compound, how does the inhibition read?
Its inhibition is 34.3% (active).

With `CCCSc1nc2sc3c(c2c(=O)n1-c1ccc(OC)cc1)CCN(C)C3` as the compound, how does the inhibition read?
Its inhibition is 49.9% (active).

How did the inhibition turn out when `CCCCN1C(=O)C(CC(=O)NCc2cccs2)CC(C(=O)N2CCCCCC2)=C1C` (centres undefined) was run?
The inhibition was 0%.

Which inhibition does the source give for `COc1ccc(COC[C@H](CC(C)C)N2CCN(C(=O)c3cccc(C(F)(F)F)c3)CCC2=O)cc1` here?
The inhibition was 0.7%.

How did the inhibition turn out when `C[C@H]1COc2cc(N3CCSCC3)ccc2S(=O)(=O)N1` was run?
Its inhibition is 1.1%.

`CC1(C(=O)NS(=O)(=O)c2ccc(Cl)cc2)CCN1C(=O)CC1CCCC1` (centres undefined) was tested. Which inhibition did it give?
Its inhibition is -0.4%.

`Cc1noc(C)c1NC(=O)Nc1cccc2c1O[C@H](CN(C)S(=O)(=O)c1c(C)noc1C)[C@@H](C)CN([C@H](C)CO)C2=O` was tested. Which inhibition did it give?
Its inhibition is -0.8%.

`c1csc(-c2nnc(COc3ccc4c(c3)OCO4)o2)c1` was tested. Which inhibition did it give?
The inhibition was -0.4%.

With `CN(C(=O)COC(=O)c1cc(=O)[nH]c2ccccc12)C1CCCCC1` as the compound, how does the inhibition read?
Its inhibition is 2.1%.

Which inhibition does the source give for `Cc1nc(C(F)(F)F)ccc1C(=O)N1CCC1(C)C(=O)NS(=O)(=O)c1ccccc1` (centres undefined) here?
The inhibition was -0.7%.

How did the inhibition turn out when `COc1ccc(NC(=O)c2cn(CCC#N)nc2-c2ccc([N+](=O)[O-])cc2)cc1` was run?
The inhibition was -1.1%.

How did the inhibition turn out when `COc1cc(C(=O)NCc2cc3cc(Cl)ccc3n2C)cc(OC)c1OC` was run?
The inhibition was 0.3%.

For `Cc1cc(N2CCCC2)ccc1NC(=O)COc1ccc(Cl)cc1`, which inhibition is on record?
The inhibition was -8.3%.

`COc1ccc(C(=O)c2c(C)c(CCC#N)n3ccccc23)c(OC)c1` was tested. Which inhibition did it give?
The inhibition was 0.8%.

For `CN1C=CC=C/C1=C1\SC(=S)N(Cc2ccccc2)C1=O`, which inhibition is on record?
The inhibition was -1.8%.

For `O=C(/C=C(O)/C=C/c1ccc(O)cc1)/C=C/c1ccc(O)cc1`, which inhibition is on record?
The inhibition was 38.1% (active).

For `O=C(C[n+]1cc(Br)cc2ccccc21)c1ccc(F)cc1`, which inhibition is on record?
Its inhibition is 120% (active).

With `CCOC(=O)C1CCN(C(=O)CN2C(=O)c3cccnc3Oc3ccc(C)cc32)CC1` as the compound, how does the inhibition read?
Its inhibition is -1%.

With `Cc1cc(C(C)(C)C)oc1C(=O)N(CC(=O)NC1CCCC1)Cc1ccc(Cl)cc1` as the compound, how does the inhibition read?
The inhibition was -0.3%.

With `COC(=O)c1ccc(CNC(=O)c2ccc(S(=O)(=O)N3CCCCCC3)cc2)cc1` as the compound, how does the inhibition read?
The inhibition was 0.1%.

Which inhibition does the source give for `Nc1nc2c(ncn2[C@@H]2O[C@H](CNCc3ccc(OCCCN4CCOCC4)cc3)[C@@H](O)[C@H]2O)c(=O)[nH]1` here?
The inhibition was -0.1%.

Which inhibition does the source give for `CCCn1c(=NC(C)=O)c(C(=O)OCC)cc2c(=O)n3ccccc3nc21` here?
The inhibition was 0.6%.

Which inhibition does the source give for `CCOC(=O)C1CCN(C(=O)Cc2c(C(=O)O)[nH]c3ccccc23)CC1` here?
The inhibition was -4.4%.

Which inhibition does the source give for `CCNC(=S)N1CCN(c2ncccn2)CC1` here?
Its inhibition is 1.2%.

Which inhibition does the source give for `O=C(c1c(Cl)nc2sccn12)N1CCCc2ccccc21` here?
The inhibition was 0%.

How did the inhibition turn out when `CC(=O)Nc1ccc(NC(=O)C(C)n2c3ccccc3c3nc(=O)cc(C)n32)cc1` (centres undefined) was run?
The inhibition was -0.3%.

Which inhibition does the source give for `CCC(Cc1ccccc1)NC(=O)C1CCCCC1` (centres undefined) here?
Its inhibition is 0.2%.

With `CCCn1nnc2sc3c(c2c1=O)CCC(C)C3` (centres undefined) as the compound, how does the inhibition read?
The inhibition was 0.3%.

`CCC(=O)N(C)C(c1ccccc1Cl)c1nnnn1-c1c(C)cccc1C` (centres undefined) was tested. Which inhibition did it give?
Its inhibition is -0.4%.

How did the inhibition turn out when `COc1cc2ccc(C(C)=O)c(O)c2cc1OC` was run?
Its inhibition is 0%.

`Cc1cccc(NC(=S)NCc2ccc3[nH]c4c(c3c2)CCCC4)c1` was tested. Which inhibition did it give?
Its inhibition is 0.2%.

`Cc1ccc(C)c2[nH]c(=O)c(CCNC(=O)c3cccs3)cc12` was tested. Which inhibition did it give?
The inhibition was -0.5%.

With `COc1ccc(/C=C/C(=O)c2c(O)cc(OC)cc2OC)cc1` as the compound, how does the inhibition read?
Its inhibition is -0.9%.

Which inhibition does the source give for `CC(C)c1nc(CNC(=O)CC2C(=O)NCCN2Cc2cccc(F)c2F)cs1` (centres undefined) here?
Its inhibition is 0%.

Which inhibition does the source give for `O=C1CSC(c2cccc(F)c2)N1c1ccccc1F` (centres undefined) here?
Its inhibition is -0.9%.

Which inhibition does the source give for `O=C(CN1C(=O)c2ccc([N+](=O)[O-])cc2C1=O)Nc1nnc(C2CC2)s1` here?
Its inhibition is -0.6%.

For `CN=c1scc(-c2cc(OC)ccc2OC)n1/N=C/c1c(C)[nH]c2ccccc12`, which inhibition is on record?
Its inhibition is 7.7%.

For `Cc1cc(-c2nnc(CCC(=O)NC(c3ccccc3)c3ccccc3)o2)no1`, which inhibition is on record?
Its inhibition is 0.3%.

`Cc1cc(C)c2c(c1)cc(C)c1nnc(SCC(=O)Nc3cc(C)on3)n12` was tested. Which inhibition did it give?
The inhibition was -0.7%.

With `O=C(NCc1ccco1)C(=O)c1cn(CC(=O)N2CCCCCC2)c2ccccc12` as the compound, how does the inhibition read?
The inhibition was 10.2%.

Which inhibition does the source give for `Cc1csc(Nc2ccc(Cl)cc2)[n+]1-c1ccc(Cl)cc1` here?
Its inhibition is -2%.

For `Cc1ccc(C(=O)NCC(=O)OCC(=O)Nc2cccc(S(=O)(=O)N3CCCC3)c2)cc1C`, which inhibition is on record?
The inhibition was -0.4%.

For `CCCCNC(=O)C[C@@H]1C[C@@]2(C(=O)OCC)CCC=C2N(Cc2ccco2)C1=O`, which inhibition is on record?
The inhibition was 0.2%.

`COc1ccc(/C(=N\O)c2nccc3cc(OC)c(OC)cc23)cc1OC` was tested. Which inhibition did it give?
The inhibition was -0.2%.

How did the inhibition turn out when `O=C(Nc1ccc2c(c1)[C@@H]1C[C@@H](CC(=O)N3CCCCC3)O[C@@H](CO)[C@@H]1O2)NC1CCCCC1` was run?
The inhibition was 0.1%.

How did the inhibition turn out when `CNC(=O)Nc1cc(C(C)(C)C)no1` was run?
Its inhibition is 0%.

For `CCc1oc(-c2ccc(OC)cc2)c(C(=O)OCCCCCO)c1C(C)OCCO` (centres undefined), which inhibition is on record?
Its inhibition is 0.8%.

Which inhibition does the source give for `COc1cc(/C=C2\SC(=S)N(Nc3ncc(C(F)(F)F)cc3Cl)C2=O)cc(OC)c1OC` here?
The inhibition was 82.7% (active).

How did the inhibition turn out when `COc1ccc(C2CC(c3cccs3)=NN2C(=O)CSc2nncs2)cc1OC` (centres undefined) was run?
Its inhibition is 0.2%.

Which inhibition does the source give for `O=S1(=O)CC(N2CCSCC2)CN1Cc1cn(Cc2cccc(Cl)c2)nn1` (centres undefined) here?
Its inhibition is 0.5%.

`Cc1ccc2nc(-c3ccccc3)c(CC3CCCCC3)n2c1` was tested. Which inhibition did it give?
The inhibition was 1.4%.

With `Cc1ccc(SCC2=NNC(=O)C2)cc1` as the compound, how does the inhibition read?
Its inhibition is 0.6%.

Which inhibition does the source give for `Cc1ccc2[nH]c(C(=O)O)c(NC(=O)c3ccccc3[N+](=O)[O-])c2c1` here?
The inhibition was 0.9%.

`O=C(CSc1nncn1-c1cccnc1)N1CCOCC1` was tested. Which inhibition did it give?
The inhibition was -0.7%.
